Our source for the growth values is PubChem BioAssay (NCI).

The structures appear in SMILES notation. About 83,000 compounds went through this panel and 20% of them were active in at least one assay; those are over-represented in the sample as a whole.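 Note: values are percent growth. 100 is the growth of untreated cells, values between 100 and 0 indicate rising inhibition; between -100 and 0 indicates cell death.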 A number with no mark means an inactive call. The source made the active and inactive calls. The calls were made as follows: active = growth percent below 10; inactive = the rest.

For one assay, the system named is T-47D breast. The assay can be described thus: NCI-60 one-dose screen, 48 h (100 = growth as untreated, 0 = no growth, -100 = all killed). The settings on record: 10 µM unless noted.
Consider `COc1ccc(C(=O)c2cc(C)c(OC)c(C)c2)c(OC)c1NC(C)=O`, for which the growth was 60.6%.

Consider `CCCCCN1C=C/C(=C\C(=O)n2ccc3ccccc32)c2ccccc21`, for which the growth is 70%.

With `COc1ccc(C(=O)C2C(C#N)C(C#N)C3C=Cc4ccccc4N32)cc1` (stereo unspecified), the growth is 42.5%.

`COc1cc2c(cc1OC)C(=O)/C(=C/c1cc(C)c(O)c(C)c1)S2`: the growth was 42%.

As to `CN1CCN(C(=O)[C@]23CCC(C)(C)C[C@H]2C2=CC[C@@H]4[C@@]5(C)C/C(=C/c6cccnc6)C(=O)C(C)(C)[C@@H]5CC[C@@]4(C)[C@]2(C)CC3)CC1`, the growth was 34.5%.

Regarding `COc1cc(C=O)ccc1OC1OC(COC(C)=O)C(OC(C)=O)C(OC(C)=O)C1OC(C)=O` (stereo unspecified), the growth was 92.4%.

For the compound `Cc1ccc(CNc2c3ccccc3nc3cc(NC(=O)CCN4CCCC4)ccc23)cc1`, the growth was 16.9%.

`N#Cc1c(NCc2ccccc2I)sc2c1CCCCC2`: the growth is 73.3%.

With `Cn1nc(CC#N)c2c(=N)n(N)cnc21`, the growth is 105%.

As to `COc1cc2nc(-c3ccc(Cl)cc3)cc(OCCCN3CCCC3)c2cc1OC`, the growth was 32%.

For the compound `CCCCCCNC(=O)Nc1ccc2cc3ccc(NC(=O)NCCCCCC)cc3nc2c1`, the growth is -24.8% (active).

For the compound `O=C(Cn1c(C(=O)c2ccccc2)nc2ccccc21)c1ccc(F)cc1`, the growth was 58.7%.

Turning to `O=C(/C(=C\c1ccc([N+](=O)[O-])cc1)S(=O)Cc1ccc(F)cc1)c1ccc(F)cc1` (stereo unspecified), the growth was 10.3%.

Take `Cn1ccc2c1CC1CN(Cc3ccco3)C(=O)C1C2C(=O)O` (stereo unspecified): the growth was 98.7%.

Regarding `O=C(O)c1ccc(-c2nn(-c3ccc(C(F)(F)F)cc3)cc2CNc2ccc(Oc3ccccc3)cc2)cc1`, the growth was 65%.

For `N#CC(C(=O)/C(=N/NC(=O)c1ccccc1O)C(C#N)c1ccccc1)c1ccccc1` (stereo unspecified), the growth is 24.9%.

As to `Cc1ccc(NC(=O)Cc2ccc(/C=C/C(=O)c3ncc[nH]3)cc2)cc1`, the growth was 38.9%.

`Nc1n[nH]c2cccc(C#Cc3cccc(C(=O)Nc4cc(CN5CCOCC5)cc(C(F)(F)F)c4)c3)c12`: the growth is 37.1%.

On to `O=C(/C=C(/C=C/c1coc2ccccc12)OB(F)F)/C=C/c1coc2ccccc12`, for which the growth was 88.1%.

Consider `Cc1nc2sccn2c1-c1cn2ccsc2n1`, for which the growth is -4.14% (active).

In the case of `C=C1C(=O)O[C@H]2[C@H]1CC/C(CNC(=O)/C=C/c1ccccc1)=C\CC[C@@]1(C)O[C@@H]21`, the growth is -12.1% (active).

For `N#CC1=C(N)Oc2c(cnn2-c2ccc([N+](=O)[O-])cc2[N+](=O)[O-])C1c1ccccc1` (stereo unspecified), the growth is 98%.

Regarding `NNC(=O)c1ccc(-n2nc(-c3ccccc3)c3ccccc32)cc1`, the growth is 38.1%.

For the compound `CC1=CCC(OC(=O)C(C)(O)CCC(O)(C(=O)OC2(C)C=CC(O)(C(C)C)CC2)C(C)C)(C(C)C)CC1` (stereo unspecified), the growth was 93.9%.

As to `S=c1cc(S)c2cc(Br)ccc2[nH]1`, the growth was 84.5%.

As to `NCCCCCCNc1cc(-c2cccc(OC(F)(F)F)c2)nc2ccc(N3CCCC3)cc12`, the growth was -15.4% (active).

Take `COc1cccc(-c2cc(C(=O)Nc3ccc(/C=C/c4ccc(OC5CCN(C)CC5)cc4)cc3)ccc2OC)c1`: the growth was 53%.

As for `COC(=O)/C=C1\S/C(=N\NC(=O)c2cc3ccc2/C=C\c2ccc(cc2)/C=C\3)N(Cc2ccccc2)C1=O`, the growth was -6.25% (active).

On to `Nc1c(C(=O)Nc2cccc3cnccc23)sc2nc3c(cc12)CN(Cc1ccccc1)CC3`, for which the growth was 102%.

As for `Cc1c(C(=O)NCCC(=O)NO)sc2ncnc(Nc3ccc(NC(=O)Nc4cccc(C(F)(F)F)c4)cc3)c12`, the growth was 101%.

`O=S(=O)(NCCCNc1nccc(-c2c(-c3cccc(F)c3)nc3sccn23)n1)c1cccc2ccccc12`: the growth is 18.4%.

With `CN1C(N2CCN(S(=O)(=O)c3ccccc3)CC2)=NS(=O)(=O)c2ccccc21`, the growth is 101%.

`N#C/C(=C\c1ccccn1)c1nc2cc(Cl)ccc2s1`: the growth is 27.7%.

Regarding `COc1cc2oc(-c3cccc(C(=O)Nc4ccccc4)c3)cc(=O)c2c(O)c1OC`, the growth is 55.8%.

Take `COc1ccc(/C=C2\Oc3cc(OCCCN4CCCCC4)ccc3C2=O)cc1OC`: the growth is 97.8%.

For `O=S(=O)(NCCNc1nccc(-c2c(-c3cccc(F)c3)nc3sccn23)n1)c1ccc(Cl)cc1`, the growth is 43.2%.

On to `COc1ccc2c(c1)oc1c(C)c3c(c(C)c12)C(=O)N(CCN1CCOCC1)C3=O`, for which the growth is 106%.

`CNCCn1c(=O)c2cc(OC)c(OC)cc2c2ccc3cc4c(cc3c21)OCO4`: the growth was 6.22% (active).

The subject of another assay is BT-549 breast. The assay is described as above. The settings on record: 10 µM unless noted.
Regarding `COc1ccc(C(=O)c2cc(C)c(OC)c(C)c2)c(OC)c1NC(C)=O`, the growth is 16.3%.

Turning to `CCCCCN1C=C/C(=C\C(=O)n2ccc3ccccc32)c2ccccc21`, the growth is 96.9%.

As to `COc1ccc(C(=O)C2C(C#N)C(C#N)C3C=Cc4ccccc4N32)cc1` (stereo unspecified), the growth is 63.9%.

As to `COc1cc2c(cc1OC)C(=O)/C(=C/c1cc(C)c(O)c(C)c1)S2`, the growth was 36.9%.

For `CN1CCN(C(=O)[C@]23CCC(C)(C)C[C@H]2C2=CC[C@@H]4[C@@]5(C)C/C(=C/c6cccnc6)C(=O)C(C)(C)[C@@H]5CC[C@@]4(C)[C@]2(C)CC3)CC1`, the growth was 82%.

As to `COc1cc(C=O)ccc1OC1OC(COC(C)=O)C(OC(C)=O)C(OC(C)=O)C1OC(C)=O` (stereo unspecified), the growth is 102%.

With `Cc1ccc(CNc2c3ccccc3nc3cc(NC(=O)CCN4CCCC4)ccc23)cc1`, the growth is 35.3%.

As to `N#Cc1c(NCc2ccccc2I)sc2c1CCCCC2`, the growth is 102%.

On to `Cn1nc(CC#N)c2c(=N)n(N)cnc21`, for which the growth was 122%.

`COc1cc2nc(-c3ccc(Cl)cc3)cc(OCCCN3CCCC3)c2cc1OC`: the growth was 37.3%.

`CCCCCCNC(=O)Nc1ccc2cc3ccc(NC(=O)NCCCCCC)cc3nc2c1`: the growth was 89.4%.

In the case of `O=C(Cn1c(C(=O)c2ccccc2)nc2ccccc21)c1ccc(F)cc1`, the growth is 60.2%.

`O=C(/C(=C\c1ccc([N+](=O)[O-])cc1)S(=O)Cc1ccc(F)cc1)c1ccc(F)cc1` (stereo unspecified): the growth is 74.6%.

On to `Cn1ccc2c1CC1CN(Cc3ccco3)C(=O)C1C2C(=O)O` (stereo unspecified), for which the growth was 110%.

`O=C(O)c1ccc(-c2nn(-c3ccc(C(F)(F)F)cc3)cc2CNc2ccc(Oc3ccccc3)cc2)cc1`: the growth was 90.6%.

On to `N#CC(C(=O)/C(=N/NC(=O)c1ccccc1O)C(C#N)c1ccccc1)c1ccccc1` (stereo unspecified), for which the growth was 44.2%.

For `Cc1ccc(NC(=O)Cc2ccc(/C=C/C(=O)c3ncc[nH]3)cc2)cc1`, the growth was 48.9%.

Turning to `Nc1n[nH]c2cccc(C#Cc3cccc(C(=O)Nc4cc(CN5CCOCC5)cc(C(F)(F)F)c4)c3)c12`, the growth was 57.9%.

As for `O=C(/C=C(/C=C/c1coc2ccccc12)OB(F)F)/C=C/c1coc2ccccc12`, the growth is 99.3%.

Turning to `Cc1nc2sccn2c1-c1cn2ccsc2n1`, the growth was 80.2%.

Take `C=C1C(=O)O[C@H]2[C@H]1CC/C(CNC(=O)/C=C/c1ccccc1)=C\CC[C@@]1(C)O[C@@H]21`: the growth is -56.8% (active).

On to `N#CC1=C(N)Oc2c(cnn2-c2ccc([N+](=O)[O-])cc2[N+](=O)[O-])C1c1ccccc1` (stereo unspecified), for which the growth was 107%.

With `NNC(=O)c1ccc(-n2nc(-c3ccccc3)c3ccccc32)cc1`, the growth was 73.6%.

On to `CC1=CCC(OC(=O)C(C)(O)CCC(O)(C(=O)OC2(C)C=CC(O)(C(C)C)CC2)C(C)C)(C(C)C)CC1` (stereo unspecified), for which the growth was 114%.

Regarding `S=c1cc(S)c2cc(Br)ccc2[nH]1`, the growth was 90.7%.

Turning to `NCCCCCCNc1cc(-c2cccc(OC(F)(F)F)c2)nc2ccc(N3CCCC3)cc12`, the growth is 55.7%.

Take `COc1cccc(-c2cc(C(=O)Nc3ccc(/C=C/c4ccc(OC5CCN(C)CC5)cc4)cc3)ccc2OC)c1`: the growth is 23.1%.

As to `COC(=O)/C=C1\S/C(=N\NC(=O)c2cc3ccc2/C=C\c2ccc(cc2)/C=C\3)N(Cc2ccccc2)C1=O`, the growth is 10.3%.

As to `Nc1c(C(=O)Nc2cccc3cnccc23)sc2nc3c(cc12)CN(Cc1ccccc1)CC3`, the growth is 100%.

`Cc1c(C(=O)NCCC(=O)NO)sc2ncnc(Nc3ccc(NC(=O)Nc4cccc(C(F)(F)F)c4)cc3)c12`: the growth was 137%.

For the compound `O=S(=O)(NCCCNc1nccc(-c2c(-c3cccc(F)c3)nc3sccn23)n1)c1cccc2ccccc12`, the growth was 65%.

As to `CN1C(N2CCN(S(=O)(=O)c3ccccc3)CC2)=NS(=O)(=O)c2ccccc21`, the growth was 119%.

For `N#C/C(=C\c1ccccn1)c1nc2cc(Cl)ccc2s1`, the growth was 33.3%.

Regarding `COc1cc2oc(-c3cccc(C(=O)Nc4ccccc4)c3)cc(=O)c2c(O)c1OC`, the growth is 60.1%.

`COc1ccc(/C=C2\Oc3cc(OCCCN4CCCCC4)ccc3C2=O)cc1OC`: the growth was 83.9%.

Regarding `O=S(=O)(NCCNc1nccc(-c2c(-c3cccc(F)c3)nc3sccn23)n1)c1ccc(Cl)cc1`, the growth is 71.3%.

For `COc1ccc2c(c1)oc1c(C)c3c(c(C)c12)C(=O)N(CCN1CCOCC1)C3=O`, the growth is 97.6%.

Regarding `CNCCn1c(=O)c2cc(OC)c(OC)cc2c2ccc3cc4c(cc3c21)OCO4`, the growth is -19.8% (active).
